Results filed as inconclusive are left out. Activity calls are given as the source filed them. Calls follow the shape of the dose curve; as a rule, active = well fitted curve in the direction sought with a large enough effect; inconclusive = small, poorly fitted or top-dose-only effect, or another doubt; inactive = no such curve, though single readings can be large; an effect the other way counts as inactive or inconclusive.
How the values were obtained:
[1] = target: Luciferin 4-monooxygenase (Photinus pyralis) (UniProt P08659); experiment: Biochemical firefly luciferase enzyme assay for NPC (AID 624030);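 also: purified P. pyralis luciferase at 10 nM with luciferin and ATP substrate; 0% = DMSO and -100% = full luciferase inhibition by PTC124 control; nearly all actives have a fitted effect of over 70% in size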
Sequence of Luciferin 4-monooxygenase (Photinus pyralis) (P08659 whole entry, looked up): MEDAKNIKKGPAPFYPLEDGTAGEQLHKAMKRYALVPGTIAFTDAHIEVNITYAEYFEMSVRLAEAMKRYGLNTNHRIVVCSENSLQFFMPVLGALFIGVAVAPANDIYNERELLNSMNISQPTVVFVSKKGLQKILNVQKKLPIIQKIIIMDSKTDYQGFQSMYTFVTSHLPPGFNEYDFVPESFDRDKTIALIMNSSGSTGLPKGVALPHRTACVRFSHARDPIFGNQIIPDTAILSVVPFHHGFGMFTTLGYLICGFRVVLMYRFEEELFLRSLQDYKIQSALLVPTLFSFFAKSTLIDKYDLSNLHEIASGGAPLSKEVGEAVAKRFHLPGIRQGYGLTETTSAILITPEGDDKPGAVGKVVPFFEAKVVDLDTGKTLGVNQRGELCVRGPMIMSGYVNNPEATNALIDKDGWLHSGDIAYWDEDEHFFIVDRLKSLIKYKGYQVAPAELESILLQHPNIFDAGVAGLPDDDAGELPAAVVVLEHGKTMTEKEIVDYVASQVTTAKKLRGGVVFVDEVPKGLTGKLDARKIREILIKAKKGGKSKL
Method in brief: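 Purified P. pyralis luciferase at 10 nM in 50 mM Tris Acetate (final), luminescence read within 5 minutes of enzyme addition to compounds. Activity normalised to PTC124 versus DMSO; concentration-response curves classed by r2, magnitude and activity.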

[2] = qHTS Assay for Identifying Gametocytocidal Compounds (AID 743244);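 also: % is scaled to controls: 0 for no effect and ±100 for the full control effect; actives lower the fluorescent signal which means gametocytes are killed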; settings: P. falciparum 3D7 stage III-V gametocytes, alamarBlue, 72 h; max response: hits give low values
Method in brief: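 Stage III–V gametocytes of P. falciparum 3D7 were seeded at 20,000 cells/well onto pre-dispensed compounds. After 72 h, 37 °C, 5% CO2, alamarBlue was added for another 24 h.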

[3] = P-glycoprotein substrates identified in KB-8-5-11 adenocarcinoma cell line, qHTS therapeutic library screen (AID 1346987); also: % is scaled to controls: 0 for no effect and ±100 for the full control effect; nearly all actives have a fitted effect of over 65% in size
Method in brief: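 Compounds are pinned in dose-response onto KB-8-5-11 cells (500 cells/well, colchicine-free medium) and left 72 h at 37 degree C. CellTiter-Glo luminescence then yields AC50 values.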

KB-3-1 = experiment: Cytotoxic Profiling of Annotated Libraries Using Quantitative High-Throughput Screening (AID 1296008); settings: Five cell lines viability, CellTiter-Glo ATP luminescence, 48-72 h; max response: hits give low values; also: % is scaled to controls: 0 for no effect and ±100 for the full control effect; nearly all actives have a fitted effect of over 60% in size
Method in brief: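 Cells exposed to compounds for 48 or 72 hr at 37 degrees Celsius. Viability read as ATP-coupled luminescence with CellTiter-Glo after 10 min at room temperature.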

[4] = Drug repurposing screens with cells derived from glioblastoma tumor samples (AID 1345199); settings: GBM patient neurospheres viability, ATP luminescence, 48 h; Potency: tumour line A; series mostly up to 45.9 µM; also: % is scaled to controls: 0 for no effect and ±100 for the full control effect; nearly all actives have a fitted effect of over 40% in size
Method in brief: (§1)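 Primary testing used CD133+ neurospheres from four GBM patients, seven concentrations, 48 h exposure and ATP-based viability; confirmation added three slower-growing patient lines.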

astro = experiment: as above; settings: viability, ATP luminescence, 48 h; series mostly up to 45.9 µM
Method in brief: as §1

CNC(C)Cc1ccccc1 (stereo unspecified)
inactive: Potency [1] | max response [2] 7.96% | Potency [3] | max response (KB-3-1) -8.49% | Potency [4] | Potency (astro)

CCC(=O)O[C@H]1[C@@H](N2CCCCC2)C[C@H]2[C@@H]3CC[C@H]4C[C@H](OC(C)=O)[C@@H](N5CCCCC5)C[C@]4(C)[C@H]3CC[C@@]21C
inactive: Potency [3] | max response (KB-3-1) -10.6% | Potency (astro)

O=P1(N(CCCl)CCCl)NC(OO)CCO1 (stereo unspecified)
inactive: Potency [1] | max response [2] -1.64% | Potency [3] | max response (KB-3-1) 2.7% | Potency [4] | Potency (astro)

COc1ccc(OC)c(C[C@H](C)N)c1
inactive: Potency [1] | max response [2] -1.24% | max response (KB-3-1) 4.2% | Potency [4] | Potency (astro)

CN(C)CCO
inactive: Potency [1] | max response [2] 29.8% | Potency [3] | max response (KB-3-1) -9.6% | Potency [4] | Potency (astro)

COc1cc(C[C@H](C)N)c(OC)cc1Br
inactive: Potency [1] | max response [2] -8.52% | Potency [3] | max response (KB-3-1) -6.95% | Potency (astro)

Source: PubChem BioAssay (NCATS)
